Reference: PubChem BioAssay (Tox21)
Results filed as inconclusive are left out. Entries that show only a call come without a potency. The source made the active and inactive calls. Calls come from the whole dose curve.

Each molecule was assayed against Progesterone receptor (Homo sapiens) (UniProt P06401) (assay: qHTS assay to identify small molecule agonists of the progesterone receptor (PR) signaling pathway (AID 1346784; note: nearly all actives have a fitted effect of over 30% in size)). Conditions: PR-UAS-bla HEK293T, beta-lactamase FRET ratio, 16 h; series mostly up to 92.4 µM.
Source text: U.S. Tox21 Program National Center for Advancing Translational Sciences [NCATS] NIH Chemical Genomics Center [NCGC] U.S. Environmental Protection Agency [EPA] National Institutes of Environmental Health Sciences [NIEHS] National Toxicology Program [NTP] U.S. Food and Drug Administration [FDA] […] Endocrine disrupting chemicals (EDCs) and their interactions with steroid hormone receptors like PR causes disruption of normal endocrine function. To identify the compounds that activate PR signaling, a PR-UAS-bla GripTite cell line i.e. PR-UAS-bla HEK 293T (Invitrogen, Carlsbad, CA, USA) containing a beta-lactamase reporter gene under the control of an Upstream Activator Sequence (UAS) was used to screen Tox21 10K compound library.
Tox21 Assay Protocol Summary: PR-UAS-bla HEK 293T cells were dispensed at 3,000 cells/5 uL of assay medium containing 2% charcoal stripped FBS per well into black wall/clear-bottom 1536-well plates using a Multidrop Combi (ThermoFisher Scientific, Waltham, MA) dispenser. After the assay plates were incubated at a 37C and 5% CO2 for 6hr, 23 nL of compounds dissolved in DMSO, positive controls or DMSO only was transferred to the assay plate by a Pintool station (Kalypsys, San Diego, CA). The plates were incubated at 37C and 5% CO2 for 16hr. Then 1 uL of LiveBLAzer B/G FRET substrate was added using a BioRAPTR FRD (Flying Reagent Dispenser, Aurora Discovery, San Diego, CA). After the plates were incubated at room temperature for 2 hours, fluorescence intensity was measured by an Envision plate reader (PerkinElmer, Shelton, CT).

Progesterone receptor (Homo sapiens), sequence (P06401 whole entry, looked up): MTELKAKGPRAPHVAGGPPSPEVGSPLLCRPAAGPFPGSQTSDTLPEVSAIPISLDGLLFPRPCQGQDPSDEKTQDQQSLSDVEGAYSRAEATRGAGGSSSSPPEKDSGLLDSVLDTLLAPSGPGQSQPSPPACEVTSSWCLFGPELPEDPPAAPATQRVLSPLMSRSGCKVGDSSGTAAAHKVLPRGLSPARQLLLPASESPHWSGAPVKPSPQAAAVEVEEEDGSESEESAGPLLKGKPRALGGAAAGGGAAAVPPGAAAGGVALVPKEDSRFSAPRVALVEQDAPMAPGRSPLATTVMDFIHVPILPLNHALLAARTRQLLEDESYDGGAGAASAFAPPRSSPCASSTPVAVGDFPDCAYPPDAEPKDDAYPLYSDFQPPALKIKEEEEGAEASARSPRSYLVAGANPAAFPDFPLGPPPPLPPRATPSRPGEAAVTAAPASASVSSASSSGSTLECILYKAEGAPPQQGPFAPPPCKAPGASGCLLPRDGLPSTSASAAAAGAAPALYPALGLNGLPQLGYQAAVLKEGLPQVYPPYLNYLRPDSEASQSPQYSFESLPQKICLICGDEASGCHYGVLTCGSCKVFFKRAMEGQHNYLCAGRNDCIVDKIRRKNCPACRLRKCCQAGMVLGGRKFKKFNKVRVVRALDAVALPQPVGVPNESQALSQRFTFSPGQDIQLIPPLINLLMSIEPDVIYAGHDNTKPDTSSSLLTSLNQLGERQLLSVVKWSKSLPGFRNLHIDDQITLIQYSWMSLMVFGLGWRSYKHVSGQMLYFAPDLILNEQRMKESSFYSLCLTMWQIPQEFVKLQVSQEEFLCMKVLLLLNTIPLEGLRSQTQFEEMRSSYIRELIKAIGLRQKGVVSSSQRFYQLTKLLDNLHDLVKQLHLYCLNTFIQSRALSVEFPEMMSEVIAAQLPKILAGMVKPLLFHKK

Row | Compound | Potency | activation
1 | CCN1CCC[C@H]1CNC(=O)c1cc(S(N)(=O)=O)ccc1OC | inactive | 
2 | N=c1nc(N2CCCCC2)cc(N)n1O | inactive | 
3 | CCc1nccnc1CC |  | 0.626% [at 19 µM] (inactive)
4 | CN1CC(=O)NC1=N | inactive | 
5 | CC(=O)OCC(CCn1cnc2cnc(N)nc21)COC(C)=O | inactive | 
6 | Cn1c(N)c(N=O)c(=O)n(C)c1=O | inactive | 
7 | COC(=O)c1c(Cl)c(Cl)c(C(=O)OC)c(Cl)c1Cl | inactive | 
8 | CCCCCCCCCCCCN(CCCCCCCCCCCC)CCCCCCCCCCCC | inactive | 
9 | Cc1c(NC(C)C)c(=O)n(-c2ccccc2)n1C | inactive | 
10 | C=CCOCC(CC)(CO)COCC=C | inactive | 
11 | COCCCOCCCOC | inactive | 
12 | Cc1[nH]c(=O)c(C#N)cc1-c1ccc2nccn2c1 | inactive | 
13 | CCN(CC)CCNC(=O)c1cc(S(C)(=O)=O)ccc1OC | inactive | 
14 | NC(=O)c1ccc(N)cc1 | inactive | 
15 | NCCc1cnc[nH]1 | inactive | 
16 | NC(=O)COCCN1CCN(C(c2ccccc2)c2ccc(Cl)cc2)CC1 (stereo not given) | inactive | 
17 | NS(=O)(=O)c1cc(C(=O)O)cc(N2CCCC2)c1Oc1ccccc1 | inactive | 
18 | C/C=C(\C)C#N | inactive | 
19 | O=C1OC(=O)C2CCCCC12 (stereo not given) | inactive | 
20 | CN(C(=O)c1c(O)c2ccccc2n(C)c1=O)c1ccccc1 | inactive | 

Row | Compound | Potency | activation
21 | CN1CCCC1 | inactive | 
22 | COC(=O)NN | inactive | 
23 | CC/C=C\CCOC(C)=O | inactive | 
24 | C[C@H]1C[C@@H](O)CC(C)(C)C1 | inactive | 
25 | CC(C)NCCCC1(C(N)=O)c2ccccc2-c2ccccc21 | inactive | 
26 | O=C(O)CN(CCOCCOCCN(CC(=O)O)CC(=O)O)CC(=O)O |  | -1.13% [at 0.349 µM] (inactive)
27 | OCCCC1CCCCC1 | inactive | 
28 | NC(=O)c1ccc([N+](=O)[O-])cc1 | inactive | 
29 | c1ccc([C@H]2CN3CCSC3=N2)cc1 | inactive | 
30 | COc1nc(N)nc2c1ncn2[C@@H]1O[C@H](CO)[C@@H](O)[C@@H]1O | inactive | 
31 | CCOC(=O)CC(C)=O | inactive | 
32 | CCOC(C)(C)C | inactive | 
33 | COCCc1ccc(OCC(O)CNC(C)C)cc1 (stereo not given) | inactive | 
34 | O=C1NC(=O)[C@@]2(CCOc3ccc(F)cc32)N1 | inactive | 
35 | CC(=O)c1ccccc1O | inactive | 
36 | O=Cc1cccc([N+](=O)[O-])c1 | inactive | 
37 | O=C(O)CCCc1ccccc1 | inactive | 
38 | CCCCOCCOCCOCCCC | inactive | 
39 | C[N+](C)(C)CCCCCC[N+](C)(C)C | inactive | 
40 | CC(C)(C)c1ccc(O)c(O)c1 | inactive | 
